Shown is part of a subset that was picked to be rich in hits.
Lassa entry inh: blocks Lassa virus binding to or entry into cells; Lassa virus pseudotype entry inhibition, cell reporter; Potency, µM (doses to about 37.9 µM), for inactives: at the highest dose activity change, negative = inhibition, actives largely listed as inhibitors; 300,000 tested, 1.2% active; AID 540256; calls by dose curve; tested in HEK293 cells; note: potency is the fitted concentration of half-maximal effect; % is set by controls: 0 for no effect and ±100 for the full control effect; nearly all actives have a fitted effect of over 50% in size
CHX counter: counter-screen for Shiga toxin inhibitors: cycloheximide protein synthesis inhibition; cell reporter, cycloheximide protein synthesis inhibition counterscreen; max response, %; 300,000 tested, 12% active; AID 2314; in the data active = max response mostly above about 13%, no sharp cut-off; inactive = mostly below about 14%; note: read at 38.3 µM for the half of the compounds with a filed dose; 0% is about no effect
Marburg entry inh: inhibitors of Marburg virus binding or cell entry; Marburg virus pseudotyped entry inhibition, cell reporter; Potency, µM (doses to about 37.8 µM), inactives show top-dose activity change, negative = inhibition, usual class: inhibitors; 300,000 tested, 1.8% active; calls by dose curve; tested in HEK293 cells; note: potency is the fitted concentration of half-maximal effect; % is set by controls: 0 for no effect and ±100 for the full control effect
AMA1-RON2 inh: disrupts binding of P. falciparum AMA1 to RON2. 360,000 tested, 0.2% active. Potency, µM (top dose mostly 58.2 µM), for the others: top-dose activity change, negative = inhibition, usual class: inhibitors. AID 720542. AlphaScreen AMA1-biotinylated RON2 peptide binding; active = well fitted inhibition curve with a large enough effect; inconclusive = small, poorly fitted or top-dose-only effect; inactive = no such curve, though single readings can be large or run the other way;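 note: potency is the fitted concentration of half-maximal effect; 0% = vehicle wells and -100% = peptide control; nearly all actives have a fitted effect of over 45% in size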
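AMA1 (3D7) with his tag at 25 nM final met compounds first, then biotinylated RON2 peptide at 25 nM; detection used donor plus acceptor beads, 10 µg/mL apiece, read by AlphaScreen after 30 min at room temperature.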
Shiga toxin inh: blocks Shiga toxin action in Vero cells. Vero cells, Shiga toxin protein synthesis inhibition reporter. inhibition, % at 38.7 µM. 290,000 tested, 9.2% active. AID 2315; in the data active = inhibition mostly above about 28%, no sharp cut-off; inactive = mostly below about 43%; note: 0% is about no effect
An asterisk follows results filed as active; ? = inconclusive; . = no result shown; [ ] = another dose, or the depositor's remark.

SMILES	Lassa entry inh	CHX counter	Marburg entry inh	AMA1-RON2 inh	Shiga toxin inh
COc1ccc(/C(C)=N/NC(=S)NCc2ccco2)cc1	2.1µM*	-1	-11%	7%	15
CCN1CCN(c2ccc(NC(=O)c3cccc(OCc4ccccc4)c3)cc2)CC1	-1%	4	?	-27%	8
COC(=O)C[C@H]1CC[C@@H](NC(=O)Nc2cccc(OC)c2)[C@@H](CO)O1	.	.	.	-2%	.
O=C(NCc1ccccc1)c1cc(C2COCCN2C(=O)OCCF)on1 (stereo not given)	.	.	.	3%	.
CN(CCN1CCOCC1)Cc1nc(-c2ccccc2)no1	.	12*	.	25%	14
Nn1c(SCC(=O)Nc2ccc(F)cc2)nnc1-c1cccnc1	-1%	2	?	3%	0
O=C(NCc1cc2ccccc2[nH]1)c1ccccc1F	4%	38*	?	1%	.
Oc1ccccc1C1=Nc2ccccc2N=C(c2ccco2)C1	?	13*	?	-5%	24
CCN(CC)c1ccc(/C=N/N2CCN(c3ccccn3)CC2)cc1	19%	2	17%	-14%	-8
CC(C)[C@@H](OCc1ccccc1)[C@H](C)CON=C1[C@H]2CCn3c(=O)n(-c4ccccc4)c(=O)n3[C@@H]2[C@H](O)[C@@H]2O[C@H]12	.	.	25%[14.2 µM]	.	.
Cc1cc(O)c(-c2cc(O)c(C)cc2O)cc1O	.	10*	.	?	11
Fc1ccc(-n2nnc(-c3nccs3)n2)cc1	.	38*	.	3%	54*
O=C(Oc1ccc(-c2cnc3ccccc3n2)cc1)c1cc([N+](=O)[O-])ccc1Cl	6%	48*	3%	-1%	83*
COc1ccc(C2CC(c3ccccc3)=NN2S(=O)(=O)c2ccccc2)cc1 (stereo not given)	.	34*	.	-4%	55*
Cn1c(SCC(=O)c2ccccc2)nnc1-c1ccncc1	11%	-3	0%[46.1 µM]	-5%	-4
Cc1cc(=O)n2cccc(O)c2n1	15%	-2	27%[46.1 µM]	74%	14
c1ccc(OCc2nc(-c3ccccc3)no2)cc1	?	58*	15%	39%	100*
O=C(OCC(=O)N1CCCCC1)c1ccc2c(c1)C(=O)N(Cc1ccco1)C2=O	.	.	.	-7%	.
CC1CN=C(N(C(=O)Nc2ccccc2)c2ccc(S(=O)(=O)N3CCOCC3)cc2)S1 (stereo not given)	4%	18*	-18%	2%	21
COc1cccc(Cn2c(CNC(=O)C(C)C)nc3cccnc32)c1	28%[46.1 µM]	.	.	.	.
O=C(CN1CCN(c2ccccn2)CC1)Nc1ccc2ccccc2c1	-10%	45*	?	5%	60*
O=c1[nH]c(SCc2ccccc2)nc2ccsc12	26%	36*	?	23%	24
COc1ccc2cc(-c3cccnc3)ncc2c1	.	.	.	3%	.
Cc1cccnc1NC(=S)Nc1ccc(F)cc1F	4%	35*	20%[14.2 µM]	6%	77*
O=C(Nc1ccc(Br)cc1)NC1CCCCCCC1	?	44*	-20%[46.1 µM]	15%	137*
SMILES	Lassa entry inh	CHX counter	Marburg entry inh	AMA1-RON2 inh	Shiga toxin inh
CC1(c2ccc3c(c2)OCO3)NC(=O)N(CC(=O)Nc2ccc(N3CCOCC3)cc2)C1=O (stereo not given)	-10%	-5	?	0%	-15
Cc1cccc(C(=O)Nc2nc3ccc(S(C)(=O)=O)cc3s2)c1	.	36*	.	8%	88*
O=C(Nc1ccc(F)c(Cl)c1)Nc1csc2ccccc12	?	38*	?	-15%	57*
O=C(CCCc1ccccc1)NC1CC(=O)N(c2ccc(F)cc2)C1 (stereo not given)	-19%[46.1 µM]	.	.	.	.
O=C(CSc1ccccc1)Nc1ccc2sccc2c1	.	45*	.	1%	45*
CCC(C)NC(=O)c1ccc2c(Cl)c3c(nc2c1)CCC3 (stereo not given)	.	28*	.	8%	53*
Cc1ccc(Cl)cc1N1CCN(C(=O)c2c(C)oc3ncnc(N4CCCCC4)c23)CC1	-24%[46.1 µM]	.	.	.	.
O=c1c2cc3c(cc2n(Cc2cccc(F)c2)c(=O)n1Cc1nc(-c2ccccc2)no1)OCO3	5%[46.1 µM]	.	.	.	.
CCOC(=O)c1cc(-c2ccccc2)n(CC(=O)NCc2ccccc2OC)c1C	7.1µM*	.	.	.	.
Fc1cccc(NC(=S)NNc2ccccc2)c1	.	34*	.	24%	45*
CCC(C)C(=O)Nc1cccc(SC)c1 (stereo not given)	.	16*	.	.	56
CN1/C(=C\C(=O)c2cccs2)C(C)(C)c2ccccc21	1%	25*	9%	0%	16
Cc1ccc(NC(=O)CCn2nc(C)c(S(=O)(=O)N3CCCCC3)c2C)cc1Cl	0%[46.1 µM]	.	.	.	.
CCC(=O)Nc1ccc(C(=O)OCc2ccccc2Cl)cc1	?	33*	-18%	-13%	18
CCn1c2ccccc2c2cc(NC(=O)c3cccc(OC)c3OC)ccc21	?	2	4%	-3%	16
O=C(NCCc1ccccc1)C(c1cccs1)N(C(=O)CCl)c1ccc(Cl)cc1 (stereo not given)	18µM*	-4	?	-16%	-19
CCOC(=O)c1c(C)[nH]c(C(=O)COC(=O)c2ccc(O)cc2O)c1C	.	19*	.	6%	18
c1ccc(Nc2cccc3ccccc23)cc1	.	.	.	4%	.
CC(=O)Nc1ccc(OCc2cccc([N+](=O)[O-])c2)cc1	?	29*	10%[46.1 µM]	-10%	82*
CCCNC(=O)C(Cc1ccccc1C)NC(=O)c1ccc(C(F)(F)F)cc1 (stereo not given)	.	.	.	-2%	.
COc1ccc(N(C)S(=O)(=O)c2cccc(C(=O)NCC3CCCO3)c2)cc1 (stereo not given)	?	-5	-9%	13%	3
CC(=O)c1ccc(N2CCN(C(=O)CN(C)S(=O)(=O)c3cnc[nH]3)CC2)cc1	24%[46.1 µM]	39*	?	-2%	42
COCOc1c2c(c(OCOC)c3c(OCOC)cccc13)/C(=N/N[S+](=O)([O-])c1ccc(C)cc1)C1=C2CCCC1	.	.	-17%[14.2 µM]	.	.
O=C(N/N=C/c1ccncc1)c1cccc(S(=O)(=O)Nc2ccc(Cl)cc2)c1	.	2	.	-9%	20
CCOc1ccc(NC(=O)[C@@H](c2ccccc2)N2Cc3ccccc3C2=O)cc1	26%[46.1 µM]	.	3%[46.1 µM]	.	.
SMILES	Lassa entry inh	CHX counter	Marburg entry inh	AMA1-RON2 inh	Shiga toxin inh
C(=Cc1c[nH]c2ccccc12)c1ccc2ccccc2n1	?	.	2.2µM*	19%	.
CN1CCN(/N=C/c2ccc(-c3ccccc3)cc2)CC1	?	49*	?	-17%	63*
CCOc1ccccc1/C=C\c1nc(O)c([N+](=O)[O-])c(=O)[nH]1	.	-4	.	-4%	-13
COc1ccc2c(C)nc(Nc3nc(C)c(C)c(=O)[nH]3)nc2c1	?	48*	?	4%	25
CC1CN(C(=O)CCC(=O)NCCc2ccccc2)c2ccccc2O1 (stereo not given)	.	25*	.	-6%	35*
CC(=O)NCc1ccc(C(=O)CCl)s1	?	5	4.5µM*	-3%	22
CC(C)(C)c1ccc(C(=O)CCCN2CCC(OC(c3ccccc3)c3ccccc3)CC2)cc1	5.2µM*	.	?	.	.

Screening results: PubChem, National Center for Advancing Translational Sciences (NCATS)
